Bioassay records from PubChem BioAssay.
Shown are actives, neighbours in structure and some others; about 7.1% of the full set was active somewhere.
ATXN viability – Viability Counterscreen for Primary qHTS for Inhibitors of ATXN expression | S2 cells (HEK-293 line with an ATXN2-luciferase reporter) viability, CellTiter-Fluor protease fluorescence, 24 h | Potency, µM (highest dose often 56.7 µM), usual class: cytotoxic | 400,000 compounds, 0.49% hits | AID 651635, 2014; also: potency is read from the fitted curve at half-maximal effect; nearly all actives have a fitted effect of over 40% in size
PINK1 expr mod – A Quantitative High throughput Screen to Identify Chemical Modulators of PINK1 Expression; PINK1 immunofluorescence, high-content cytometry, 24 h; Potency, µM (titrated, usually from 76.6 µM), without a hit: at the highest dose activation (PINK1 increase), hits mostly activators; 410,000 compounds, 0.2% hits; AID 624263, 2012; active = well fitted activation curve with a large enough effect; inconclusive = small, poorly fitted or top-dose-only effect; cell line not stated here; also: potency is read from the fitted curve at half-maximal effect; % of control where 0% means no effect; nearly all actives have a fitted effect of over 65% in size
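PINK1 protein level read as immunofluorescence by microplate cytometer in a fixed, stained stable cell line after 24 h exposure to five compound concentrations, with CCCP as control.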
SW480 rerep – A quantitative high throughput screen for small molecules that induce DNA re-replication in SW480 colon adenocarcinoma cells; 340,000 compounds, 1.8% hits; Potency, µM (highest dose often 46.1 µM), for the others: at the top dose re-replication activation, hits mostly activators; SW480 DNA re-replication, Hoechst DNA content imaging, 48 h; also: potency is read from the fitted curve at half-maximal effect; % of control where 0% means no effect; nearly all actives have a fitted effect of over 55% in size
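Image-based DNA-content assay: after two days of treatment, nuclei were labelled with the DNA dye Hoechst and imaged, and hits were compounds raising the count of nuclei showing high fluorescence intensity.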
MCF10A rereplic – A quantitative high throughput screen for small molecules that induce DNA re-replication in MCF 10a normal breast cells | MCF 10A DNA re-replication, Hoechst nuclear intensity, 48 h | Potency, µM (titrated, usually from 46.1 µM), for inactives: top-dose activity, positive = re-replication, actives largely listed as activators | 350,000 compounds, 2.9% hits | AID 624296, 2012; also: potency is read from the fitted curve at half-maximal effect; % of control where 0% means no effect; nearly all actives have a fitted effect of over 50% in size
ATXN2 expr inh – Primary qHTS for Inhibitors of ATXN expression. HEK-293 ATXN2-luciferase reporter, luminescence, 24 h. Potency, µM (doses to about 57 µM), without a hit: at the top dose activity change, negative = inhibition, usual class: inhibitors. 360,000 compounds, 0.72% hits; also: potency is read from the fitted curve at half-maximal effect; % is scaled to controls: 0 for no effect and ±100 for the full control effect; nearly all actives have a fitted effect of over 55% in size
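ATXN2-luciferase reporter cells (luciferase flanked by upstream and downstream ATXN2 gene portions) were treated 24 h at 37 °C with compounds at up to 57 uM. SteadyGlo luminescence gave expression; GF-AFC fluorescence gave viability.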
IL1B secr inh – qHTS for Inhibitors of Inflammasome Signaling: IL-1-beta AlphaLISA Primary Screen; THP-1 LPS/ATP IL-1B secretion, AlphaLISA, 16 h; active compounds read low; activity change, % at 57.5 µM; 360,000 compounds, 4.7% hits; AID 743279, 2014; in the data active = activity change below about -50%; inconclusive = mostly about -30% to -49%; also: % is scaled to controls: 0 for no effect and ±100 for the full control effect
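THP-1 cells pretreated 1 hr with compounds (up to 57.5 uM final), then stimulated with LPS (250 ng/mL final) plus ATP (1.25 mM final); secreted IL-1B measured by AlphaLISA after 16 hr, decreased signal indicating inhibition.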
Active calls of the source: *; i = inactive; ? = inconclusive; . = not tested or not shown; [ ] = dose if it differs, or a comment. Unless noted, calls follow the shape of the dose curve; as a rule, active = well fitted curve in the direction sought with a large enough effect; inconclusive = small, poorly fitted or top-dose-only effect, or another doubt; inactive = no such curve, though single readings can be large; an effect the other way counts as inactive or inconclusive.

SMILES	ATXN viability	PINK1 expr mod	SW480 rerep	MCF10A rereplic	ATXN2 expr inh	IL1B secr inh
CCC(=O)OCCNc1cc(Sc2nc3ccccc3s2)c2nonc2c1[N+](=O)[O-]	8.91µM*	?	-11.5%	-9.4%	6.31µM*	-13.5
O=S(=O)(c1ccc(-c2csc(=Nc3ccccc3)n2CCCN2CCOCC2)cc1)N1CCOCC1	i	-0.6%	-8.2%	0.1%	-11.1%	-61.4*
CCC(=O)N1CCc2cc(S(=O)(=O)NC(CC(C)C)C(=O)Nc3cccc(C)c3C)ccc21 (configuration not stated)	i	5.5%	.	.	-11.8%	.
O=C(COC(=O)c1cc(S(=O)(=O)N2CCCC2)ccc1O)Nc1ccc(SC(F)F)cc1	i	28.8%	-7.5%	2.5%	0.0%	-5.3
COC(=O)CSc1ncc2c(n1)-c1ccccc1N(Cc1ccc(Cl)cc1)S2(=O)=O	i	0.9%	.	.	3.8%	.
O=C(O)COc1ccccc1C(Nc1cccnc1)c1cc(Cl)c2cccnc2c1O (configuration not stated)	i	4.4%	14.9%	9.2µM*	1.4%	29.9
COc1cc(NC(=O)c2noc3c2CC(C(C)(C)C)CC3)cc(OC)c1OC (configuration not stated)	i	2.5%	.	.	5.7%	.
O=C(NCc1ccccc1Cl)c1cc2c(s1)-c1ccc(Cl)cc1SC2	i	10.6%	.	.	-0.2%	.
COC(=O)c1ccc(-c2cccc3c2OC(CNC(=O)/C=C/c2ccc(OC)c(OC)c2)C3)nc1 (configuration not stated)	?	0.6%	.	.	.	.
COc1ccc2c(c1)CCC1C2CC[C@@]2(C)C(O)CCC12 (some centres not stated)	.	1.5%	.	.	.	.
Cc1onc(-c2ccccc2Cl)c1C(=O)N1CCN(C/C=C/c2ccccc2)CC1	i	.	?	?	0.0%	-51.9*
CCOc1ccc(C(=O)/C=C/c2ccc(OC)c(OC)c2)cc1	i	-0.2%	?	?	-15.3%	-105.9*
COc1ccccc1-c1ccc2c(c1)C(C)(Cc1ccc(OC(F)(F)F)cc1)C(=O)N2 (configuration not stated)	?	-0.9%	.	.	?	-51.9*
C=C1CC2(OC1=O)c1ccccc1CCc1ccccc12	.	-5.7%	4.11µM*	2.91µM*	5.97µM*	-102.0*
C=CCC[C@H](Cc1ccc(F)cc1)C(=O)O[C@H](CNC(=O)[C@@H](CC=C)CC(=O)N(CCO)Cc1ccccc1)c1ccccc1	22.4µM*	8.0%	?	20.6µM*	?	-58.1*
Cc1ccc2c(c1)C(=O)N1[C@H]3c4ccccc4OC[C@@H]3[C@H](c3ccccc3)[C@]1(C)C(=O)N2	i	-0.4%	?	?	14.0%	-62.5*
COc1ccc(/C=C/C(=O)NC(=S)NCC2CCCO2)cc1 (configuration not stated)	i	2.6%	-11.7%	-3.7%	2.7%	22.8
COc1ccc(N(C)S(=O)(=O)c2cccc(C(=O)NC3CCC(C)CC3)c2)cc1 (configuration not stated)	i	-1.1%	?	?	-2.9%	?
C=CCC(Nc1ccccc1)C12C=CC(O1)C(C(=O)OC)=C2C(=O)OC (configuration not stated)	.	1.1%	?	12.6µM*	?	-112.8*
CCCOc1ccc(NC(=O)C2CC(=O)N/C(=N/N=C(C)/C=C/c3ccc(N(C)C)cc3)S2)cc1 (configuration not stated)	i	14.2%	18.4µM*	5.17µM*	39.9%	-16.9
O=C(COc1ccccc1[N+](=O)[O-])N/N=C/C=C/c1ccco1	i	0.5%	-7.1%	-14.8%	25.3%	0.0
NC(=NCCc1c[nH]c2ccccc12)NC(=O)c1ccc(F)cc1	i	5.2%	-2.0%	0.0%	-3.1%	-62.9*
O=C(Nc1ccc2c(c1)CCC2)Nc1ccccc1Cl	i	6.7%	17.7%	?	78.6%	-68.7*
O=c1c2c3c(sc2n(Cc2ccc(F)cc2Cl)c(=O)n1-c1ccc(Cl)cc1)CCC3	i	0.1%	.	.	8.2%	.
